In publication PMC5540273 (PLoS ONE, 2017):

What was measured:
Conditions in all cases: concentration: 1 μM,replicates: in singlicate; n = 1
[1] = tested on: T1, ERK1
T1 construct: gene MAPK3

[2] = tested on: T2, ERK2
T2 construct: gene MAPK1

[3] = tested on: T3, ERK3
T3 construct: gene MAPK6

[4] = tested on: T4, ERK4
T4 construct: gene MAPK4

[5] = tested on: T5, ERK5
T5 construct: gene MAPK7

[6] = tested on: T6, ERK8
T6 construct: gene MAPK15

[7] = tested on: ERN1
[8] = tested on: T7, FAK
T7 construct: gene PTK2

[9] = tested on: FER
[10] = tested on: FES
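Also: KINOMEscan kinase panel screen.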

Structure (SMILES) | %Inh [1] [%] | %Inh [2] [%] | %Inh [3] [%] | %Inh [4] [%] | %Inh [5] [%] | %Inh [6] [%] | %Inh [7] [%] | %Inh [8] [%] | %Inh [9] [%] | %Inh [10] [%]
Cn1ccc2ncnc(Oc3ccc(NC(=O)Nc4cnn(C(C)(C)C)c4)c(Cl)c3)c21 | 19 | 4 | 0 | 1 | 7 | 25 | 26 | 0 | 0 | 13
CC(C)S(=O)(=O)N1CCN(Cc2ccc3c(c2)nc(NC(=O)c2ccsc2)n3C[C@H](O)c2ccccc2)CC1 [GW635815] | 0 | 0 | 1 | 0 | 0 | 0 | 4 | 29 | 39 | 15
Cn1ccc2ncnc(Oc3ccc(NC(=O)Nc4cncc(C(F)(F)F)c4)c(Cl)c3)c21 | 0 | 0 | 0 | 0 | 0 | 0 | 0 | 0 | 0 | 0
Cl.Nc1n[nH]c2cc(-c3ccccn3)ccc12 [GSK2189892] | 0 | 0 | 0 | 31 | 0 | 0 | 0 | 0 | 13 | 0
Cl.c1ccc(Oc2ccc(Nc3ccnc4cc(-c5ccc(CN6CCNCC6)o5)ccc34)cc2)nc1 [GW567142] | 0 | 0 | 0 | 30 | 0 | 0 | 0 | 9 | 4 | 0
Cc1n[nH]c2cc(Nc3ccnc(Nc4cccc(CN5CCOCC5)c4)n3)ccc12 [GW682569] | 0 | 0 | 0 | 22 | 7 | 0 | 24 | 0 | 8 | 0
CCNCC(Cc1ccccc1)NC(=O)c1cc(Br)c(-c2ccnc3[nH]ccc23)s1.Cl.Cl (stereo not shown) [GSK1383280] | 19 | 0 | 4 | 32 | 0 | 3 | 12 | 2 | 0 | 0
NC(=O)Nc1sc(-c2ccc(F)cc2)cc1C(N)=O [GW789449] | 0 | 16 | 0 | 0 | 10 | 10 | 27 | 5 | 0 | 11
COC(=O)c1cccc(NC(=O)NC2CCN(c3ccnc(NCc4ccc(F)cc4)n3)CC2)c1 [GSK1379860] | 0 | 14 | 14 | 0 | 22 | 35 | 0 | 0 | 10 | 1
Cc1ccn2nc(-c3ccc(F)cc3)c(-c3ccncc3)c2c1.Cl [GW457859] | 0 | 0 | 1 | 15 | 8 | 0 | 0 | 0 | 2 | 0
Cc1cccc(-c2nc(Nc3ccncc3)c3sccc3n2)n1 [GW869641] | 5 | 18 | 3 | 26 | 0 | 2 | 32 | 2 | 9 | 7
O=C(Nc1n[nH]c2cc(-c3ccco3)ccc12)C1CC1 [SB-737447] | 0 | 0 | 0 | 3 | 0 | 72 | 9 | 3 | 0 | 1
CC(C)c1nc(-c2cccc(NS(=O)(=O)c3ccccc3)c2)c(-c2ccnc(Nc3ccc4c(c3)CN(C)CC4)n2)s1 [GSK1649598] | 0 | 0 | 0 | 43 | 11 | 0 | 63 | 0 | 23 | 0
Nc1nccc(-c2ccc3c(N)n[nH]c3c2)n1 [GSK1034945] | 0 | 0 | 0 | 8 | 0 | 49 | 0 | 0 | 0 | 0
Cc1cccc2c(-c3ccncc3)c(-c3ccc(F)cc3)nn12.Cl [GW461487] | 0 | 0 | 5 | 15 | 0 | 0 | 7 | 0 | 4 | 0
COc1cc2nccc(Nc3ccc(Oc4ccccc4)cc3)c2cc1OC.Cl [GI261656] | 0 | 0 | 17 | 0 | 0 | 0 | 29 | 0 | 33 | 0
CC(=O)Nc1ccc(-c2cc3ncnc(SCC(=O)O)c3s2)cc1 | 0 | 9 | 0 | 0 | 0 | 27 | 10 | 1 | 0 | 14

Structure (SMILES) | %Inh [1] [%] | %Inh [2] [%] | %Inh [3] [%] | %Inh [4] [%] | %Inh [5] [%] | %Inh [6] [%] | %Inh [7] [%] | %Inh [8] [%] | %Inh [9] [%] | %Inh [10] [%]
Cc1ccc2c(-c3ccnc(Nc4ccc(C(F)(F)F)cc4)n3)cnn2n1 [GW819776] | 19 | 3 | 22 | 0 | 0 | 99.4 | 17 | 13 | 18 | 10
CNC(=O)c1ccccc1Nc1nc(Nc2cccc(CS(C)(=O)=O)c2)ncc1C.O=CO [GSK1520489] | 46 | 60 | 35 | 35 | 0 | 80 | 58 | 99.9 | 96 | 38
CC(=O)c1c(-c2ccncc2)[nH]c(-c2ccncc2)c1C [GW493036] | 3 | 0 | 0 | 0 | 0 | 96.5 | 0 | 0 | 2 | 0
Cn1ccc2ncnc(Oc3ccc(NC(=O)Nc4cccc(C(F)(F)F)c4)c(F)c3)c21 | 0 | 19 | 0 | 14 | 11 | 74 | 0 | 34 | 28 | 0
O=C(Nc1cccc(Oc2ccc3nccn3n2)c1)Nc1cccc(C(F)(F)F)c1 | 0 | 0 | 0 | 1 | 2 | 18 | 6 | 2 | 0 | 2
CCOC(=O)N1CCC(n2cnc(-c3ccc(F)cc3)c2-c2ccnc(N)n2)CC1 [SB-219952] | 0 | 0 | 0 | 8 | 0 | 0 | 19 | 0 | 20 | 0
FC(F)(F)c1cc(Br)cc(Nc2nccc(-c3cnn4ncccc34)n2)c1 [GW810578] | 0 | 25 | 16 | 0 | 0 | 99.5 | 59 | 18 | 0 | 0
COc1cccc(CNC(=O)NC2CCN(c3ccnc(Nc4cc(OC)c(OC)c(OC)c4)n3)C2)c1 (stereo not shown) [GSK1379765] | 0 | 0 | 33 | 0 | 0 | 0 | 3 | 0 | 26 | 0
CN1CCN(CCNc2nc3cc(Oc4ccc(NC(=O)Nc5cc(C(F)(F)F)ccc5F)cc4)ccc3[nH]2)CC1.Cl.Cl [GW768504] | 0 | 0 | 0 | 0 | 0 | 69 | 0 | 11 | 20 | 9
O=C1NCCc2[nH]c(-c3ccncc3)cc21 | 13 | 28 | 0 | 0 | 0 | 93.1 | 8 | 0 | 4 | 30
CCn1c(-c2nonc2N)nc2cncc(CNC3CCNCC3)c21.Cl [SB-747651] | 0 | 0 | 6 | 0 | 0 | 16 | 2 | 0 | 2 | 0
CS(=O)(=O)Nc1ccc(-c2ccnc3[nH]ccc23)cc1 [GSK993273] | 0 | 0 | 0 | 13 | 0 | 0 | 25 | 0 | 16 | 0
O=C(NCC1CC1)c1ccc(-c2cc(C(=O)NC3CC3)ccc2F)cc1 [GW810445] | 0 | 0 | 0 | 0 | 1 | 0 | 0 | 3 | 0 | 0
CCCC(=O)Nc1n[nH]c2ncccc12 [SB-601436] | 0 | 0 | 0 | 0 | 0 | 0 | 0 | 0 | 0 | 12
CS(=O)(=O)c1cccc(CNc2nc(Nc3ccc4c(c3)[C@@H]3C[C@@H]4CNC3=O)ncc2C(F)(F)F)c1 | 24 | 44 | 0 | 0 | 7 | 99.6 | 17 | 100 | 93.4 | 85
COc1cc2c(Nc3ccc(NC(=O)c4ccccc4)cc3)ncnc2cc1OCCCN1CCOCC1 [GSK301329] | 4 | 3 | 0 | 0 | 0 | 0 | 46 | 0 | 4 | 0
COc1cccc(OC)c1C(=O)Nc1cccc(-c2nn3ccccc3c2-c2ccnc(Nc3cccc(F)c3)n2)c1 [GSK361065] | 1 | 6 | 1 | 9 | 2 | 3 | 10 | 1 | 24 | 20
